12-LOX inh: Primary qHTS assay for inhibitors of human arachidonate 12S-lipoxygenase (ALOX12): Round 2 | purified 12hLO, xylenol orange hydroperoxide absorbance | Potency, µM (highest dose often 108 µM), without a hit: top-dose activity change, negative = inhibition, most hits filed as inhibitors | Polyunsaturated fatty acid lipoxygenase ALOX12 (Homo sapiens), P18054 | 1.1% of 580,000 active | AID 1671190, 2021; also: potency is read from the fitted curve at half-maximal effect
Target sequence (P18054 whole entry, looked up): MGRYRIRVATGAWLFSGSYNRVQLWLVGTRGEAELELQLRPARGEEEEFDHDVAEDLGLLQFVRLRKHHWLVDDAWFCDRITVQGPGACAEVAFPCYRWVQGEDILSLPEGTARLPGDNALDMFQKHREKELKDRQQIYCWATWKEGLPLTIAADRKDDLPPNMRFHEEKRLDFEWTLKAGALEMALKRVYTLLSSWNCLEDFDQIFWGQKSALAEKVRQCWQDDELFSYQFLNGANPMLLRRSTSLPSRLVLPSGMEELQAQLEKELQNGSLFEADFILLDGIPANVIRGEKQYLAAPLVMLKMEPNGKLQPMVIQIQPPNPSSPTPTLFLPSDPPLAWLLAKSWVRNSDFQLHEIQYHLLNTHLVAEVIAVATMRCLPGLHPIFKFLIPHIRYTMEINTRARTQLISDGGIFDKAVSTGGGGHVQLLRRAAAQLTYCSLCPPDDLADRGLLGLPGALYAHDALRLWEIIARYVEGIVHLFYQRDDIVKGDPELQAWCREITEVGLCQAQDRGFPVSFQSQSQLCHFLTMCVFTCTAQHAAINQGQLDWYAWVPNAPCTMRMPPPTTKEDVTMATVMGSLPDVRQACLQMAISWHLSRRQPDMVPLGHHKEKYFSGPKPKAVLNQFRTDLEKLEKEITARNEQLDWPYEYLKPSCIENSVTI
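Purified human 12hLO (150 nM final) in 25 mM Hepes, 0.01% Triton X-100, pH 7.0 was preincubated 15 min at room temperature with compound. Then 40 uM arachidonic acid was added, 30 min. Hydroperoxide was read by Fe-XO absorbance ratio 573/405 nm.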
HT1080 IDH1KD tx: qHTS for induction of synthetic lethality in tumor cells producing 2HG: qHTS for the HT-1080-IDH1KD cell line. HT-1080 IDH1 knockdown viability, ATP luminescence, 48 h. Potency, µM (series often up to 46.1 µM), without a hit: at the top dose activity, negative = toxicity, usual class: cytotoxic. 2% of 360,000 active. AID 686971, 2013;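 also: potency is read from the fitted curve at half-maximal effect; 0% = DMSO wells and -100% = cell-free medium wells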
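Using the IDH1-knockdown HT-1080 line run in the same batch and compound series as the NT line, viability after 48 h at 37 °C was determined by CellTiter-Glo luminescence and expressed as % activity.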
IL-1B inflam inh: qHTS for Inhibitors of Inflammasome Signaling: IL-1-beta AlphaLISA Primary Screen; THP-1 LPS/ATP IL-1B secretion, AlphaLISA, 16 h; stronger effect = lower value; activity change, % at 57.5 µM; 4.7% of 360,000 active; AID 743279, 2014; in the data active = activity change below about -50%; inconclusive = mostly about -30% to -49%
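THP-1 cells pretreated 1 hr with compounds (up to 57.5 uM final), then stimulated with LPS (250 ng/mL final) plus ATP (1.25 mM final); secreted IL-1B measured by AlphaLISA after 16 hr, decreased signal indicating inhibition.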
TDP1 cell CPT: qHTS for Inhibitors of human tyrosyl-DNA phosphodiesterase 1 (TDP1): qHTS in cells in presence of CPT; chicken DT40 Tdp1-/-;hTDP1 cells + 20 nM CPT, ATP luminescence, 48 h; Potency, µM (series often up to 46.2 µM), inactives show at the top dose activity change, negative = growth inhibition, most hits filed as inhibitors; 12% of 420,000 active; also: potency is read from the fitted curve at half-maximal effect; nearly all actives have a fitted effect of over 55% in size
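Chicken DT40 Tdp1-/- cells stably complemented with human TDP1 were seeded at 400 cells/well in medium containing 20 nM camptothecin, exposed to pin-transferred compounds, and grown at 37 °C for at least 48 hr. Viability was read as ATP luminescence.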
HT1080-NT tox: qHTS for induction of synthetic lethality in tumor cells producing 2HG: qHTS for the HT-1080-NT fibrosarcoma cell line; HT-1080-NT fibrosarcoma viability, CellTiter-Glo ATP luminescence, 48 h; Potency, µM (doses to about 46.1 µM), without a hit: top-dose activity, negative = less viability, most hits filed as cytotoxic; 1.6% of 360,000 active;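 also: NT is the 2HG producing partner of a matched IDH1 knockdown line; potency is read from the fitted curve at half-maximal effect; 0% = DMSO-treated cells and -100% = media-only wells without cells; nearly all actives have a fitted effect of over 55% in size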
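Viability by CellTiter-Glo luminescence after 48 h compound exposure at 37C of HT-1080-NT cells (750/well, RPMI, 5% FBS). % activity scaled between DMSO wells and medium-only wells, then curve-fitted and categorized by curve class.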
TDP1 cell noCPT: qHTS for Inhibitors of human tyrosyl-DNA phosphodiesterase 1 (TDP1): qHTS in cells in absence of CPT. AID 686978, 2013. 15% of 420,000 active. Potency, µM (top dose mostly 46.2 µM), for the others: at the top dose activity change, negative = growth inhibition, most hits filed as inhibitors. DT40 Tdp1-/- hTDP1 cells, no CPT, ATP luminescence, 48 h; also: potency is read from the fitted curve at half-maximal effect; nearly all actives have a fitted effect of over 55% in size
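Stably hTDP1-transfected Tdp1-null chicken DT40 cells were treated with library compounds minus camptothecin and grown for at least 48 hr at 37 °C, after which cellular ATP was quantified by luminescence.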
An asterisk follows results filed as active; [ ] = dose if it differs, or a comment. Only a selection was taken, and hits are over-represented in it overall. Unless noted, calls follow the shape of the dose curve; as a rule, active = well fitted curve in the direction sought with a large enough effect; inconclusive = small, poorly fitted or top-dose-only effect, or another doubt; inactive = no such curve, though single readings can be large; an effect the other way counts as inactive or inconclusive. Unless noted, % is scaled to controls: 0 for no effect and ±100 for the full control effect.

What do the screens show for `O=C(/C=C/c1cccnc1)c1cc(F)ccc1O`?
12-LOX inh: -14.5%; HT1080 IDH1KD tx: 1.1%; IL-1B inflam inh: -7.0; TDP1 cell CPT: inconclusive; HT1080-NT tox: 0.0%; TDP1 cell noCPT: 20.6µM*

How did CCOC(=O)c1cc2cc(OC)ccc2n1C1CCN(CCc2ccccc2)CC1 do in these assays?
12-LOX inh: -104.8%; HT1080 IDH1KD tx: 18.4µM*; IL-1B inflam inh: -9.5; TDP1 cell CPT: inconclusive; HT1080-NT tox: inconclusive; TDP1 cell noCPT: inconclusive

Results for Cc1cc(Cl)ccc1S(=O)(=O)N1CCC(Oc2ccc(C(N)=O)cn2)CC1 ?
12-LOX inh: -18.9%

What do the screens show for `CCn1c2ccccc2c2cc(/C=N/NC(=O)c3cc(O)cc(O)c3)ccc21`?
12-LOX inh: -4.1%; HT1080 IDH1KD tx: inconclusive; IL-1B inflam inh: -105.9*; TDP1 cell CPT: -21.9%; HT1080-NT tox: inconclusive; TDP1 cell noCPT: inconclusive

What do the screens show for `CC1(c2ccc(F)cc2)OC(=O)c2c1ccc1ccccc21` (stereo unspecified)?
12-LOX inh: -13.2%; HT1080 IDH1KD tx: -0.2%; IL-1B inflam inh: 17.8; TDP1 cell CPT: inconclusive; HT1080-NT tox: 2.6%; TDP1 cell noCPT: 18.4µM*

Results for O=C(COc1ccccc1Cl)Nc1cccc(NC(=O)c2ccco2)c1 ?
12-LOX inh: 7.3%

How did COc1ccc(OC)c(CCNC(=O)c2cc3c(-c4ccccc4F)nn(C)c3s2)c1 do in these assays?
12-LOX inh: -16.1%; TDP1 cell CPT: 11.6µM*; TDP1 cell noCPT: 8.2µM*

Results for CCC(=O)Nc1ccc(NC(=O)c2ccco2)cc1 ?
12-LOX inh: 7.7%[57.4 µM]; HT1080 IDH1KD tx: -1.9%; IL-1B inflam inh: -13.5; TDP1 cell CPT: -11.6%; HT1080-NT tox: -22.4%; TDP1 cell noCPT: -22.3%

How did COc1cccc(CNc2ccc(N3CCC(C)CC3)cc2)c1OC do in these assays?
12-LOX inh: inconclusive; HT1080 IDH1KD tx: inconclusive; IL-1B inflam inh: -20.9; TDP1 cell CPT: 23.1µM*; HT1080-NT tox: -26.1%; TDP1 cell noCPT: 16.4µM*

How did O=C(CSc1nnc(-c2ccc(O)cc2)o1)Nc1ccccc1 do in these assays?
12-LOX inh: 4.6%; HT1080 IDH1KD tx: -15.0%; IL-1B inflam inh: -2.8; TDP1 cell CPT: 6.0%; HT1080-NT tox: -11.5%; TDP1 cell noCPT: -19.8%

Results for O=C(Nc1ccc(CN2CCOCC2)cc1)c1ccc(-c2ccc(Br)cc2)o1 ?
12-LOX inh: -10.9%[57.4 µM]; HT1080 IDH1KD tx: inconclusive; IL-1B inflam inh: -79.2*; TDP1 cell CPT: 16.4µM*; HT1080-NT tox: 14.1µM*; TDP1 cell noCPT: 18.4µM*

Results for CCn1cc(C(=O)NCc2ccccc2)c(=O)c2cc(F)c(N3CCN(C(=O)c4ccco4)CC3)cc21 ?
12-LOX inh: inconclusive; HT1080 IDH1KD tx: inconclusive; IL-1B inflam inh: -63.7*; TDP1 cell CPT: 10.3µM*; HT1080-NT tox: 20.6µM*; TDP1 cell noCPT: 9.2µM*

How did N=C1SCC(=O)N1c1ncc(Cc2ccccc2Cl)s1 do in these assays?
12-LOX inh: 3.3%; HT1080 IDH1KD tx: -2.5%; IL-1B inflam inh: -102.3*; TDP1 cell CPT: inconclusive; HT1080-NT tox: -21.5%; TDP1 cell noCPT: inconclusive

Results for CCOc1cc(N2CCOCC2)c(OCC)cc1NC(=O)c1ccc(-n2ccnc2)c([N+](=O)[O-])c1 ?
12-LOX inh: -15.1%; HT1080 IDH1KD tx: -13.9%; IL-1B inflam inh: 12.3; TDP1 cell CPT: -29.6%; HT1080-NT tox: -12.0%; TDP1 cell noCPT: 14.6µM*

How did Cc1ccc(NC(=O)Cn2c(-c3cnccn3)nc(C)c(CCO)c2=O)cc1 do in these assays?
12-LOX inh: 6.6%

Results for COc1cc(OC)c(N(C)S(=O)(=O)c2cccc(C(=O)Nc3nccs3)c2)cc1Cl ?
12-LOX inh: -10.4%; HT1080 IDH1KD tx: inconclusive; IL-1B inflam inh: -13.9; TDP1 cell CPT: inconclusive; HT1080-NT tox: -26.6%; TDP1 cell noCPT: 18.4µM*

Results for CC(C)Oc1ccc(C(=O)Nc2ccccc2N2CCOCC2)cc1 ?
12-LOX inh: -1.2%; HT1080 IDH1KD tx: -9.4%; IL-1B inflam inh: 3.2; TDP1 cell CPT: 3.6%; HT1080-NT tox: -3.7%; TDP1 cell noCPT: -14.8%

Results for COc1ccc(/C=C2\SC(N3CCc4ccccc4C3)=NC2=O)cc1 ?
12-LOX inh: -23.6%; HT1080 IDH1KD tx: 8.9%; IL-1B inflam inh: inconclusive; TDP1 cell CPT: inconclusive; HT1080-NT tox: 3.3%; TDP1 cell noCPT: inconclusive

How did CCOc1cc(N2CCOCC2)c(OCC)cc1NC(=O)COC(=O)CCOc1ccc(C(C)(C)C)cc1 do in these assays?
12-LOX inh: 5.4%; HT1080 IDH1KD tx: 11.8%; IL-1B inflam inh: 5.5; TDP1 cell CPT: inconclusive; HT1080-NT tox: 13.7%; TDP1 cell noCPT: inconclusive

How did CCCCOC(=O)c1ccc(NC(=O)c2cc(=O)c3ccccc3o2)cc1 do in these assays?
12-LOX inh: 1.4%; TDP1 cell CPT: inconclusive; TDP1 cell noCPT: inconclusive

How did CCOC(=O)[C@H]1[C@H]2COc3ccc(Cl)cc3[C@@H]2N2C(=O)c3cc(F)c(F)cc3NC(=O)[C@@]12C do in these assays?
12-LOX inh: -2.0%; HT1080 IDH1KD tx: inconclusive; IL-1B inflam inh: -72.0*; TDP1 cell CPT: inconclusive; HT1080-NT tox: -6.3%; TDP1 cell noCPT: 23.1µM*

Results for CCOC(=O)CNC(c1ccccc1)c1cc(Br)ccc1NC(=O)CCN1CCOCC1 (stereo unspecified) ?
12-LOX inh: inconclusive; HT1080 IDH1KD tx: -4.5%; IL-1B inflam inh: inconclusive; TDP1 cell CPT: 2.06µM*; HT1080-NT tox: -29.3%; TDP1 cell noCPT: 0.82µM*

How did COC(=O)c1cc(NCc2ccc(C)cc2)ccc1N1CCOCC1 do in these assays?
12-LOX inh: -22.4%

What do the screens show for `COC(=O)c1ccc(NS(=O)(=O)c2c(C)cc(C)cc2C)cc1`?
12-LOX inh: -8.7%

What do the screens show for `Cc1nnc(NC(=O)CCSc2ccccc2)s1`?
12-LOX inh: 23.2%; HT1080 IDH1KD tx: -2.8%; IL-1B inflam inh: 17.8; TDP1 cell CPT: 14.5%; HT1080-NT tox: 10.1%; TDP1 cell noCPT: 0.0%

How did CC(C)C(NC(=O)c1ccccc1F)C(=O)NN (stereo unspecified) do in these assays?
12-LOX inh: 17.7%

Screening results: PubChem BioAssay, National Center for Advancing Translational Sciences (NCATS)
